Screens from PubChem BioAssay.
Shown are actives, neighbours in structure and some others; about 10% of the full set was active somewhere.
NS1 function inh: blocks influenza NS1 protein function; 270,000 compounds, 0.4% hits; Potency, µM (series often up to 46.1 µM); calls by dose curve; also: actives are rising curves; nearly all actives have a fitted effect of over 50% in size
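Growth recovery, yeast-based: influenza A NS1 expressed in S. cerevisiae causes slow growth, and suppressors are detected by OD600. The parent strain without NS1 is used as positive control.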
Pf growth 48h: P. falciparum growth inhibition at 48 hours (one generation) | AID 504832 | Potency, µM (highest dose often 28.7 µM), usual class: inhibitors | P. falciparum luciferase growth in erythrocytes, 48 h | 310,000 compounds, 5.9% hits
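Compounds are pin-transferred into medium, infected erythrocytes (2% hematocrit, 0.1% parasitemia final) are added, and plates sit one parasite generation at 37 C in 5% CO2. Detection reagent is then added and luminescence measured.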
SARS PLP yeast: blocks SARS-CoV papain-like protease in a yeast assay | S. cerevisiae expressing SARS-CoV PLpro, growth rescue | Potency, µM (titrated, usually from 32.9 µM), usual class: activators | 330,000 compounds, 0.19% hits; calls by dose curve; also: nearly all actives have a fitted effect of over 55% in size
Pf growth 96h: P. falciparum growth inhibition at 96 hour, primary screen for plastid delayed-death inhibitors. P. falciparum luciferase reporter growth, 96 h. Potency, µM (top dose mostly 28.7 µM), usual class: inhibitors. 320,000 compounds, 6.9% hits. AID 504834
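Compounds incubated with erythrocytes infected by luciferase-expressing P. falciparum (2% hematocrit, 0.05% parasitemia final) for 96 hours, 37 C in 5% CO2. Growth inhibition scored as decreased luciferase luminescence.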
A number is an active result; - = inactive; ? = inconclusive; . = no result given; [ ] = another dose, or the depositor's remark. Unless noted, calls follow the shape of the dose curve; as a rule, active = well fitted inhibition curve with a large enough effect; inconclusive = small, poorly fitted or top-dose-only effect, or another doubt; inactive = no such curve, though single readings can be large or run the other way.

SMILES | NS1 function inh | Pf growth 48h | SARS PLP yeast | Pf growth 96h
CCOC(=O)Cc1ccc(NC(=O)c2cccc([N+](=O)[O-])c2)cc1 | - | - | - | -
Cc1nc(NC2=NCN(CCc3ccccc3)CN2)nc2ccccc12 | - | ? | - | .
CC(=O)Nc1ccc(SC(C)C(=O)NC2CCCC2)cc1 (configuration not stated) | - | - | - | -
CS(=O)(=O)N1CCN(c2ccccc2NC(=O)c2ccc3ccccc3c2)CC1 | - | 12µM | - | ?
CCCSc1sc(C(=O)OC)c(-c2cccs2)c1C#N | - | 10µM | - | 10µM
Cc1ccccc1CNC(=O)C(=O)NCC1CCCN1S(=O)(=O)c1cccs1 (configuration not stated) | . | ? | - | ?
COc1ccc(COC(=O)c2cccc(S(=O)(=O)N3CCCC3)c2)cc1F | - | ? | - | 12µM
CCn1c(SCC(=O)Nc2cc(C)on2)nc2c(c1=O)SCC2 | - | ? | ? | -
c1csc(-c2nc3c4ccccc4c4ccccc4c3[nH]2)c1 | - | ? | - | ?
COC(=O)c1ccccc1NC(=O)CNc1ccc(F)c(S(=O)(=O)N2CCOCC2)c1 | . | ? | - | -
Cc1cccn2c(=O)c3cc(C(=O)NCc4ccco4)c(=N)n(C4CCCC4)c3nc12 | - | - | - | -
COc1ccc(Cc2nnc3sc(SCC(=O)Nc4ccccc4)nn3c2=O)cc1OC | . | - | - | ?
Cc1c(Cl)cccc1NC(=S)NCCc1ccc(F)cc1 | - | ? | - | 13µM
CC(Sc1nnc(NC2CC2)s1)C(=O)Nc1ccc(N2CCOCC2)cc1 (configuration not stated) | . | - | - | -
Nc1c(Cl)cc(C2=NCCn3c2c2ccc([N+](=O)[O-])cc2[n+]3[O-])cc1Cl | . | 13.1µM | - | ?
COc1cc(/C=C/C(=O)OCC(=O)N(C)C2CCS(=O)(=O)C2)ccc1OC(F)F (configuration not stated) | - | ? | - | ?
CN(C)c1cc[n+](CC(=O)c2ccc(Br)cc2)cc1 | . | ? | - | ?
CC1CCCCN1CCNC(=O)c1ccc2c(=O)n(CCc3ccccc3)c(=O)[nH]c2c1 (configuration not stated) | - | - | - | -
CCOC(=O)N1CCC(NC(=O)c2ccc(CS(=O)c3cccc(Cl)c3)o2)CC1 (configuration not stated) | - | - | - | 9.3µM
Cc1ccc(S(=O)(=O)Nc2cccc(C(=O)N3CCN(c4ccccc4O)CC3)c2)cc1F | . | 1.47µM | - | ?
COc1ccc(-n2c(SCC(=O)N3CCCC3)nc3ccccc3c2=O)cc1 | - | - | - | -
C/C(=N\Nc1ccc(C)c(Cl)c1)c1cccnc1 | - | ? | - | -
CN(C)S(=O)(=O)c1ccc(N2CCCC2)c(C(=O)Nc2ccc(F)cc2F)c1 | . | ? | - | ?
Fc1ccc(N2CCN(C(c3cccs3)c3nnnn3C3CCCC3)CC2)cc1 (configuration not stated) | - | 10µM | - | -
CCC(C(=O)OCn1nnc2ccccc2c1=O)c1ccccc1 (configuration not stated) | . | - | - | -
SMILES | NS1 function inh | Pf growth 48h | SARS PLP yeast | Pf growth 96h
COc1ccc(NC(=O)C(=O)NCC(c2ccco2)N2CCc3ccccc3C2)cc1OC (configuration not stated) | . | 12µM | - | ?
COc1ccc(N(CC(=O)NCc2ccc(F)cc2)C(=O)Cn2nnc(-c3ccc(C)o3)n2)cc1OC | - | ? | - | -
Cc1cccc(N(C)c2ncnc3onc(-c4ccc(F)cc4)c23)c1C | - | - | - | ?
COc1ccc(-n2c(C)c([N+](=O)[O-])c3ccc(O)c(CN(C)C)c32)cc1 | ? | 0.83µM | - | ?
Clc1cccc(OCc2nc(-c3ccncc3)no2)c1 | - | -[5.75 µM] | - | -
COC(=O)c1ccc(NS(=O)(=O)c2ccc(S(=O)(=O)N3CCOCC3)cc2)cc1 | . | . | - | .
CCOc1ccccc1N1CCN(C(=O)c2c(-c3ccccc3Cl)noc2C)CC1 | - | 9.28µM | - | -
COc1cccc(/C=C2\SC(N)=NC2=O)c1OS(=O)(=O)c1ccccc1 | . | - | - | -
Cc1ccc2oc(=O)c3cc(C(=O)N4CCN(C(=O)c5ccco5)CC4)sc3c2c1 | - | - | - | ?
CC1CCN(CC(O)COc2ccc(-c3ccccc3)cc2)CC1 (configuration not stated) | - | ? | - | -
CSc1ccc(CN(C)C(=O)C(Cc2ccccc2)NC(=O)c2ccccc2)cc1 (configuration not stated) | - | - | - | ?
N#Cc1cnn2c(-c3cccc([N+](=O)[O-])c3)ccnc12 | . | - | - | ?
CC(C)(C)n1nnnc1C(c1ccc(C(F)(F)F)cc1)N(Cc1ccc(F)cc1)Cc1ccco1 (configuration not stated) | - | 1.85µM | - | -
CCOC(=O)c1ccc(NC2c3ccccc3C(=O)N2c2ccc(C)cn2)cc1 (configuration not stated) | - | . | - | 12µM
NC(=O)c1ccc(S(=O)(=O)N2CCSCC2)cc1 | - | - | - | 10.4µM
COc1ccc(Cl)cc1NC(=O)CN(C)CC(=O)Nc1ccc(Br)cc1 | . | - | - | -
Cc1ccc(CC(=O)N(C)CC(=O)Nc2ccc(N3CCOCC3)cc2)cc1C | . | ? | - | -
CCn1c(Cc2ccccc2)nnc1SCC(=O)Nc1ccccc1N1CCOCC1 | - | ? | - | 3.3µM
CCOC(OCC)P(=O)(c1ccccc1)c1ccccc1 | - | - | - | 11.7µM
CC(=O)N1N=C(c2ccco2)CC1c1ccc(Br)cc1 (configuration not stated) | - | - | - | 10µM
CCOC(=O)CN1C2=NCCN2c2ccccc21 | - | - | - | .
Cc1cc(C)c(N=Cc2c(O)[nH]c(=O)[nH]c2=O)c(C)c1 | - | - | - | 3.3µM
O=C(CSc1nc(-c2ccc(F)cc2)cc(C(F)(F)F)n1)NCc1cccs1 | - | - | - | 3.3µM
CCn1cc(SCC(=O)NC2CCCC2)c2ccccc21 | - | 7.4µM | - | ?
COc1ccc(Cl)cc1NC(=S)NCCCN1CCCC1=O | . | - | - | -
SMILES | NS1 function inh | Pf growth 48h | SARS PLP yeast | Pf growth 96h
Cc1cc(C)c(C#N)c(Nc2ccc3c(c2)OCCO3)n1 | - | . | - | ?
CCc1ccccc1N1C(=O)C(Cl)=C(N2CCOCC2)C1=O | - | - | - | 1.47µM
COc1cc(C(=O)N/C(=C\c2cn(S(=O)(=O)N(C)C)c3ccccc23)C(=O)NCCCO)cc(OC)c1OC | . | ? | - | 8.3µM
C/C(=N/NC(=O)c1ccncc1)c1ccccc1Cl | - | . | . | .
Oc1c(Cl)cc(Cl)cc1/C=N/NC(=S)NC1CC2C=CC1C2 (configuration not stated) | - | 0.83µM | - | ?
Cc1cc(=O)oc2c3c(cc(OCC(=O)NCc4ccco4)c12)OC(C)(C)CC3 | - | ? | - | 8.3µM
